PubChem BioAssay (Tox21)
Records with an inconclusive call do not appear. Calls of active or inactive are those of the source. Calls follow the shape of the dose curve; as a rule, active = well fitted cell-killing curve with a large enough effect in the repeat runs; inconclusive = weak or mixed curves, or effect the other way; inactive = flat fitted curve, though single readings scatter.

Test: qHTS assay to identify small molecule antagonists of the androgen receptor (AR) signaling pathway using the MDA cell line in the presence of 0.5 nM R1881 - cell viability counter screen (AID 1259242); also: nearly all actives have a fitted effect of over 45% in size
Conditions: MDA-kb2 viability, CellTiter-Fluor protease fluorescence, 16 h; series mostly up to 92.4 µM
Text: U.S. Tox21 Program National Center for Advancing Translational Sciences [NCATS] NIH Chemical Genomics Center [NCGC] U.S. Environmental Protection Agency [EPA] National Institutes of Environmental Health Sciences [NIEHS] National Toxicology Program [NTP] U.S. Food and Drug Administration [FDA] Tox21 Assay Overview: Androgen receptor (AR) is an important member of the nuclear receptor family. Its signaling plays a critical role in AR-dependent prostate cancer and other androgen related diseases. Considerable attention has been given in the past decades to develop methods to study and screen for the environmental chemicals that have the potential to interfere with metabolic homeostasis, reproduction, developmental and behavioral functions. Therefore AR binding assay for screening androgen antagonists can be used to identify potential endocrine disruptors. MDA-kb2 cells (from ATCC, deposited by Wilson et al.) were used to screen for AR inhibitors against Tox21 compound libraries. These cells are human breast carcinoma cells that were stably transfected with a luciferase reporter gene under control of the MMTV promoter that contains response elements for both androgen receptor (AR) and glucocorticoid receptor (GR). The current screening for identification of AR inhibitors against Tox21 libraries used lower concentration of (0.5 nM) R1881 as a stimulator. The cytotoxicity of the Tox21 compound libraries against MDA-kb2 cell line was tested by measuring live-cell protease activity using CellTiter-Fluor assay in the same wells.
Tox21 Assay Protocol Summary: MDA-kb2 cells (cells cultured without CO2) were dispensed at 3,000 cells/well in 4 uL of culture medium into white wall/solid-bottom 1536-well plates (Corning Life Sciences, Corning, NY) using a Multidrop Combi (ThermoFisher Scientific, Waltham, MA) dispenser. After the assay plates were incubated at a 37C and 0% CO2 for 5 hr, 23 nL of compounds dissolved in DMSO, positive controls or DMSO only was transferred to the assay plate by a Pintool station (Kalypsys, San Diego, CA). The transfer of compounds was followed by the addition of 1 uL of 0.5 nM (final concentration) agonist (R1881)/culture medium using a Flying Reagent Dispenser (FRD, Aurora Discovery, San Diego, CA). The plates were incubated at 37C and 0% CO2 for 16 hr. For cytotoxicity assay, 1 uL of CellTiter-Fluor reagent (Promega Corporation, Madison, WI) was added to each well using the FRD and after 30 min incubation at 37C and 0% CO2, The fluorescence intensity was measured using ViewLux plate reader (PerkinElmer, Shelton, CT).
% is scaled to controls: 0 for no effect and ±100 for the full control effect.

Compound | outcome | viability change, negative = cytotoxic
OCCN1C[C@H](O)[C@@H](O)[C@H](O)[C@H]1CO | inactive | –
COCc1ccc(COC)cc1 | inactive | –
Cn1ccc2cc3c(cc21)CCN3C(=O)Nc1cccnc1 | – | -1.94% [at 19 µM] (inactive)
CCCCCCCCCCCCCCC | inactive | –
C=C[Si](OC)(OC)OC | inactive | –
Nc1ccn(C2CO[C@H](CO)O2)c(=O)n1 (stereo not given in full) | inactive | –
CCC(C)(C)C1CCC(OC)CC1 (stereo not given) | inactive | –
C1=C\CC/C=C\CC/C=C\CC/1 | inactive | –
COc1nc(C)nc(N)n1 | inactive | –
Nc1cc(C(Cl)=C(Cl)Cl)c(S(N)(=O)=O)cc1S(N)(=O)=O | inactive | –
NS(=O)(=O)c1cc(C2(O)NC(=O)c3ccccc32)ccc1Cl (stereo not given) | inactive | –
CC1(C)SC(C)(C)SC(C)(C)S1 | inactive | –
CC(C)CCCCCCN | inactive | –
Cc1onc(-c2ccccc2)c1-c1ccc(S(N)(=O)=O)cc1 | inactive | –
NS(=O)(=O)c1cc2c(cc1Cl)NC(CSCc1ccccc1)=NS2(=O)=O | inactive | –
Fc1ccccc1-c1ccccc1 | inactive | –
OCC(O)[C@@H](O)[C@H](O)[C@H](O)CO[C@H]1O[C@H](CO)[C@@H](O)[C@H](O)[C@H]1O (stereo not given in full) | inactive | –
CC1=CC(C)C(C=O)C(C)C1 (stereo not given) | inactive | –
O=Cc1ccccc1[N+](=O)[O-] | inactive | –
CCCCCC[C@@H](CCC)C(=O)O | inactive | –

Compound | outcome | viability change, negative = cytotoxic
CC(C)N1C(=O)c2ccccc2C1=O | inactive | –
CCCCCCCCN(C)CCCCCCCC | inactive | –
C1CCCCCCCCCCC1 | – | 10.4% [at 19 µM] (inactive)
CCCCCCOC(=O)c1ccccc1O | inactive | –
CC(C)(C)N(CCO)CCO | inactive | –
CCN1CCN(c2cc3c(cc2F)c(=O)c(C(=O)O)cn3C2CC2)CC1 | inactive | –
CCOC(=O)[C@H](CCc1ccccc1)N[C@@H](C)C(=O)N1CCC[C@H]1C(=O)O | inactive | –
O=C(O)C1CCC1 | inactive | –
CC(C)(O)C(=O)c1ccc(OCCO)cc1 | inactive | –
OC[C@H]1O[C@@H]2O[C@H]3[C@H](O)[C@@H](O)[C@@H](O[C@H]4[C@H](O)[C@@H](O)[C@@H](O[C@H]5[C@H](O)[C@@H](O)[C@@H](O[C@H]6[C@H](O)[C@@H](O)[C@@H](O[C@H]7[C@H](O)[C@@H](O)[C@@H](O[C@H]8[C@H](O)[C@@H](O)[C@@H](O[C@H]9[C@H](O)[C@@H](O)[C@@H](O[C@H]1[C@H](O)[C@H]2O)O[C@@H]9CO)O[C@@H]8CO)O[C@@H]7CO)O[C@@H]6CO)O[C@@H]5CO)O[C@@H]4CO)O[C@@H]3CO | inactive | –
CCCCC=O | inactive | –
CCCOCC(C)OCC(C)O (stereo not given) | inactive | –
CC(=O)CCc1ccc(O)cc1 | inactive | –
Nc1ccc2cc(S(=O)(=O)O)ccc2c1 | inactive | –
CC/C=C\CCCCO | inactive | –
CC(C)c1cccc(O)c1 | inactive | –
Nc1[nH]c(=O)ncc1F | inactive | –
C=CCSCC1Nc2cc(Cl)c(S(N)(=O)=O)cc2S(=O)(=O)N1 (stereo not given) | inactive | –
NC(CS)C(=O)O (stereo not given) | inactive | –
c1ccc2cnncc2c1 | inactive | –
